These results are taken from a collection of fitness landscapes (doi:10.1126/science.1257360).

The full ranking holds about 140,000 sequences; the median of “enrichment ratio after two sorts for PhoP signalling” is about 0, and the highest 2% start at about 11. The entries come from a sample that favours the highest values as a whole.

B1: PhoQ; a variant is named by its letters at X, in order, P23837 (parent)
chain: MKKLLRLFFPLSLRVRFLLATAAVVLVLSLAYGMVALIGYSVSFDKTTFRLLRGESNLFYTLAKWENNKLHVELPENIDKQSPTMTLIYDENGQLLWAQRDVPWLMKMIQPDWLKSNGFHEIEADVNDTSLLLSGDHSIQQQLQEVREDDDDAEMTHSVAVNVYPATSRMPKLTIVVVDTIPVELKSSYMVWSWFIYVLSANLLLVIPLLWVAAWWSLRPIEALAKEVRELEEHNRELLNPATTRELTSLVRNLNRLLKSERERYDKYRTTLTDLTHSLKTPLXXLQXXLRSLRSEKMSVSDAEPVMLEQISRISQQIGYYLHRASMRGGTLLSRELHPVAPLLDNLTSALNKVYQRKGVNISLDISPEISFVGEQNDFVEVMGNVLDNACKYCLEFVEISARQTDEHLYIVVEDDGPGIPLSKREVIFDRGQRVDTLRPGQGVGLAVAREITEQYEGKIVAGESMLGGARMEVIFGRQHSAPKDE

In this assay the parent is B1. Kind of assay: enrichment ratio after two sorts for PhoP signalling (ratio (wild type AVST 3.29)); higher = more functional. Particulars: with PhoP (E. coli).
For YNRN, the enrichment ratio was no more than 0.25.

For the variant VLSY, the enrichment ratio came out at 0.334.

DDLI: the enrichment ratio was no more than 0.25.

For the variant ARIV, the enrichment ratio is no more than 0.25.

Consider HMEL, for which the enrichment ratio is no more than 0.25.

PRTC: the enrichment ratio was no more than 0.25.

INYQ: the enrichment ratio was no more than 0.25.

With ICWY, the enrichment ratio is no more than 0.25.

In the case of RSTG, the enrichment ratio is no more than 0.25.

Consider YLPW, for which the enrichment ratio is no more than 0.25.

Consider WEVD, for which the enrichment ratio was no more than 0.25.

Take ANLP: the enrichment ratio was no more than 0.25.

On to GSLF, for which the enrichment ratio came to 11.4.

Take GSGM: the enrichment ratio stood at 8.45.

Turning to TPLF, the enrichment ratio was no more than 0.25.

Turning to GSLM, the enrichment ratio is 20.9.

In the case of GNLF, the enrichment ratio was 6.83.

As for GSFM, the enrichment ratio is no more than 0.25.

KGAD: the enrichment ratio was no more than 0.25.

Regarding MQRI, the enrichment ratio is no more than 0.25.

On to EYAR, for which the enrichment ratio was no more than 0.25.

As to AIYG, the enrichment ratio stood at 0.334.

Take AEHG: the enrichment ratio was no more than 0.25.

As for AEMS, the enrichment ratio turned out to be 31.

For the variant ADYG, the enrichment ratio is no more than 0.25.

Take AEEG: the enrichment ratio is no more than 0.25.

With AEGG, the enrichment ratio is no more than 0.25.

AEMF: the enrichment ratio was no more than 0.25.

With AEYG, the enrichment ratio came out at 36.3.

In the case of AEMT, the enrichment ratio amounted to 5.41.

On to AEMG, for which the enrichment ratio came out at 14.3.

In the case of AEIG, the enrichment ratio was 21.9.

Take QPAL: the enrichment ratio was no more than 0.25.

Take QTTM: the enrichment ratio is no more than 0.25.

With SAVI, the enrichment ratio amounted to 3.04.

Turning to NWIW, the enrichment ratio was no more than 0.25.

Turning to RGNN, the enrichment ratio was no more than 0.25.

On to GTDL, for which the enrichment ratio is no more than 0.25.

Consider AEMA, for which the enrichment ratio came to 25.6.

With AGMA, the enrichment ratio stood at 5.7.

For the variant AEGA, the enrichment ratio was 11.

Turning to IMTE, the enrichment ratio is no more than 0.25.

Regarding PMNV, the enrichment ratio is no more than 0.25.

Turning to YHPY, the enrichment ratio was no more than 0.25.

For the variant TNGH, the enrichment ratio is 7.13.

Regarding QRSI, the enrichment ratio was no more than 0.25.

As for TATS, the enrichment ratio is 19.8.

As for QASI, the enrichment ratio worked out at 12.8.

TASS: the enrichment ratio worked out at 13.4.

Consider TATH, for which the enrichment ratio came to 3.27.

Take NASI: the enrichment ratio was no more than 0.25.

With TASK, the enrichment ratio was 0.795.

Consider NASS, for which the enrichment ratio was no more than 0.25.

With KASS, the enrichment ratio was 1.62.

For TATC, the enrichment ratio is 7.1.

On to KASI, for which the enrichment ratio is no more than 0.25.

In the case of TASI, the enrichment ratio was 12.5.

Regarding MVMH, the enrichment ratio was no more than 0.25.

As to DHNH, the enrichment ratio is no more than 0.25.

Turning to KASC, the enrichment ratio is no more than 0.25.

TATG: the enrichment ratio stood at 18.

As to TASC, the enrichment ratio came out at 12.7.

With NATG, the enrichment ratio is no more than 0.25.

As for KATG, the enrichment ratio was no more than 0.25.

For the variant NASC, the enrichment ratio is no more than 0.25.

FSNY: the enrichment ratio is no more than 0.25.

For the variant TWVT, the enrichment ratio was no more than 0.25.

Turning to GCCI, the enrichment ratio is 5.84.

With GCVG, the enrichment ratio is no more than 0.25.

Turning to GYIG, the enrichment ratio is no more than 0.25.

With GCGG, the enrichment ratio was no more than 0.25.

Turning to GCMG, the enrichment ratio turned out to be 16.9.

On to GQIV, for which the enrichment ratio amounted to 0.651.

Turning to GCCG, the enrichment ratio came to 18.1.

Take GCIG: the enrichment ratio was 12.8.

Take QCCG: the enrichment ratio was no more than 0.25.

In the case of GQIG, the enrichment ratio was 23.8.

As for GTIG, the enrichment ratio was 1.96.

On to GNIG, for which the enrichment ratio is 1.98.

Take LGAY: the enrichment ratio is no more than 0.25.

With SVEV, the enrichment ratio was no more than 0.25.

Consider YSQV, for which the enrichment ratio was no more than 0.25.

Turning to KMDL, the enrichment ratio is no more than 0.25.

Regarding NRSD, the enrichment ratio was no more than 0.25.

For TNRT, the enrichment ratio was no more than 0.25.

On to FPTD, for which the enrichment ratio is no more than 0.25.

As to IEAY, the enrichment ratio is no more than 0.25.

Turning to AHTL, the enrichment ratio was 6.56.

As to HKTL, the enrichment ratio is no more than 0.25.

For the variant AVTL, the enrichment ratio was found to be 12.5.

For AETL, the enrichment ratio was 15.1.

For the variant AMTL, the enrichment ratio stood at 4.39.

Regarding TKTL, the enrichment ratio stood at 16.

Consider AVWL, for which the enrichment ratio is no more than 0.25.

On to AVEL, for which the enrichment ratio was no more than 0.25.

As for AITL, the enrichment ratio was 24.3.

MKTL: the enrichment ratio was no more than 0.25.

For MHYL, the enrichment ratio is no more than 0.25.

Take ALHS: the enrichment ratio was no more than 0.25.

In the case of THYA, the enrichment ratio was no more than 0.25.

Take TPED: the enrichment ratio was no more than 0.25.

As for WDQY, the enrichment ratio was no more than 0.25.

With IFCF, the enrichment ratio is no more than 0.25.

On to ALTL, for which the enrichment ratio was 15.2.

Regarding KKTL, the enrichment ratio was no more than 0.25.

AKTL: the enrichment ratio was 12.5.

With AWTL, the enrichment ratio is no more than 0.25.

Regarding KLTL, the enrichment ratio was no more than 0.25.

ANTL: the enrichment ratio came out at 12.9.

In the case of VRTL, the enrichment ratio is no more than 0.25.

In the case of LLTL, the enrichment ratio was no more than 0.25.

For the variant ASTL, the enrichment ratio worked out at 20.2.

ASEL: the enrichment ratio stood at 3.67.

In the case of ADTL, the enrichment ratio was no more than 0.25.

LLVY: the enrichment ratio is no more than 0.25.

Take YYRY: the enrichment ratio is no more than 0.25.

Turning to RSKL, the enrichment ratio was no more than 0.25.

For EIAA, the enrichment ratio was no more than 0.25.

In the case of SNVV, the enrichment ratio was 7.87.

In the case of ACTL, the enrichment ratio stood at 15.2.

ACTK: the enrichment ratio amounted to 4.69.

For the variant AGAW, the enrichment ratio is no more than 0.25.

With PHQA, the enrichment ratio was no more than 0.25.

For the variant GQCI, the enrichment ratio was 2.43.

Regarding GTCG, the enrichment ratio is 7.53.

As for GQCE, the enrichment ratio turned out to be 21.9.

Regarding PWCG, the enrichment ratio was no more than 0.25.

With GQCG, the enrichment ratio came out at 16.6.

With GVCG, the enrichment ratio was 12.7.

In the case of GNCW, the enrichment ratio was no more than 0.25.

Take GQWG: the enrichment ratio was no more than 0.25.

With GQCS, the enrichment ratio amounted to 4.33.

Turning to PNCG, the enrichment ratio was no more than 0.25.

With NVCW, the enrichment ratio was no more than 0.25.

With GVCW, the enrichment ratio was found to be 11.5.

On to TNLK, for which the enrichment ratio is no more than 0.25.

For the variant EITI, the enrichment ratio is no more than 0.25.

With RPCA, the enrichment ratio is no more than 0.25.

On to WVGL, for which the enrichment ratio is no more than 0.25.

Consider NTRE, for which the enrichment ratio was no more than 0.25.

Consider RRCS, for which the enrichment ratio was no more than 0.25.

As for NLFK, the enrichment ratio was no more than 0.25.

In the case of SDVW, the enrichment ratio was no more than 0.25.

For the variant PHGP, the enrichment ratio was no more than 0.25.

On to TMNK, for which the enrichment ratio is no more than 0.25.

Take NHGC: the enrichment ratio was no more than 0.25.

On to TMNC, for which the enrichment ratio was determined as 15.3.

On to TMGC, for which the enrichment ratio worked out at 11.3.

Take QGGC: the enrichment ratio came to 19.5.

With TMPC, the enrichment ratio was no more than 0.25.

As for DMNC, the enrichment ratio was no more than 0.25.

Consider KMNC, for which the enrichment ratio was no more than 0.25.

Turning to KCGC, the enrichment ratio was no more than 0.25.

TMTC: the enrichment ratio turned out to be 13.5.

Regarding QPGC, the enrichment ratio is no more than 0.25.

Turning to FFGC, the enrichment ratio was no more than 0.25.

For the variant EFVE, the enrichment ratio was no more than 0.25.

For GASP, the enrichment ratio is no more than 0.25.

Turning to HAHN, the enrichment ratio is no more than 0.25.

On to TMPP, for which the enrichment ratio is no more than 0.25.

In the case of VEGC, the enrichment ratio was no more than 0.25.

On to TMGA, for which the enrichment ratio came out at 17.5.

For MITC, the enrichment ratio is no more than 0.25.

Take MIGC: the enrichment ratio came to 41.4.

As to DMLC, the enrichment ratio is no more than 0.25.

With MEGC, the enrichment ratio was no more than 0.25.

Regarding TMGQ, the enrichment ratio stood at 5.04.

For the variant GMGC, the enrichment ratio was no more than 0.25.

As to NMLC, the enrichment ratio is no more than 0.25.

Turning to TMLC, the enrichment ratio came out at 13.8.

On to TCGC, for which the enrichment ratio is 23.2.

As to ATVL, the enrichment ratio is 4.07.

As to EFKF, the enrichment ratio was no more than 0.25.

Take SCEM: the enrichment ratio was no more than 0.25.

In the case of NQGC, the enrichment ratio was no more than 0.25.

Regarding AIGC, the enrichment ratio is 5.62.

In the case of TMQR, the enrichment ratio came to 8.83.

Consider TMKR, for which the enrichment ratio is no more than 0.25.

Regarding TMWA, the enrichment ratio was no more than 0.25.

Regarding AQGC, the enrichment ratio came out at 12.4.

As for THGC, the enrichment ratio was found to be 5.27.

Turning to TGGC, the enrichment ratio was determined as 11.2.

On to TMCR, for which the enrichment ratio was determined as 20.7.

Turning to TMPI, the enrichment ratio was no more than 0.25.

With CFGC, the enrichment ratio was no more than 0.25.

On to TMTS, for which the enrichment ratio was determined as 11.7.

On to RMSH, for which the enrichment ratio was no more than 0.25.

Consider QWWT, for which the enrichment ratio was no more than 0.25.

For TGKL, the enrichment ratio was no more than 0.25.

With NNCI, the enrichment ratio was no more than 0.25.

As for HTDV, the enrichment ratio is no more than 0.25.

With IQST, the enrichment ratio is no more than 0.25.

On to SVER, for which the enrichment ratio is no more than 0.25.

As for HCRQ, the enrichment ratio was no more than 0.25.

In the case of NKWN, the enrichment ratio is no more than 0.25.
